Legend:
Assay in all cases: PBM binding z-score (relative to random genomic background probes); higher = stronger binding; sequences stand for … in GC…GCGATTGACAGCGTAGAATGAAGG
[1] = test system: RARb homodimer (NR concentration 270 nM)
Procedure, shortened: (§1)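 Binding z-scores take random background probes as their reference. They come from custom Agilent 4×180K protein-binding microarrays incubated 1 h with ligand-free nuclear receptor dimers, with antibodies against each partner (one per run) detecting binding. Scanned fluorescence was regression-normalized.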

[2] = test system: RARg:RXRa (NR concentration 270 nM, RXRa partner concentration 90 nM)
Procedure, shortened: as §1

[3] = test system: RARg homodimer (NR concentration 270 nM)
Procedure, shortened: as §1

[4] = test system: RXRa DBDmut IVT, anti-RXR (DBD mutation: RXRa K156A/R161A, NR concentration 90 nM)
Procedure, shortened: as §1

[5] = test system: RXRa homodimer (NR concentration 180 nM)
Procedure, shortened: as §1

[6] = test system: THRa:RXRa (NR concentration 90 nM, RXRa partner concentration 90 nM)
Procedure, shortened: as §1

[7] = test system: THRa homodimer (NR concentration 90 nM)
Procedure, shortened: as §1

[8] = test system: VDR homodimer (NR concentration 270 nM)
Procedure, shortened: as §1

Sequence	PBM binding z-score [1]	PBM binding z-score [2]	PBM binding z-score [3]	PBM binding z-score [4]	PBM binding z-score [5]	PBM binding z-score [6]	PBM binding z-score [7]	PBM binding z-score [8]
GCTGCTAGGTCAGGATGGTCAGCTAACGGGTACG	2.65	2.65	3.23	0.0831	1.18	1.7	0.189	0.124
CGTACTAGGTCACCAGGACAGTGAAGAGGTTGGA	3.24	4.42	5.34	1.55	3.04	3.22	1.88	0.631
CGAACTAGGTCAAAGGACAGTGGAAGGCGACGTA	3.07	3.62	4.31	1.4	2.94	2.5	0.274	0.241
ATATGTAGGTGAAGGGTCATTCAGGTTGGTTCGC	3.76	4.77	3.15	2.06	5.6	3.55	1.35	4.34
ATCGAAGGGTCGAAGGTGAGTATACCCACCCGAA	1.32	2.67	1.99	0.0916	3.12	1.05	-0.355	0.519
ACTCGGAGGACAAAGGTGAGAGCTACGCCAGTGA	1.79	2.63	1.82	0.453	1.5	1.68	0.221	0.0446
CACACTAGGTCAAAGGTCAAAGTCGAGCCAACCA	5.42	9.01	7.38	3.45	10.4	4.85	2.4	4.12
CTATTTAGGTTAAGGGGGTCATTCAGTTTGAAAG	3.95	5.19	4.01	2.74	5.73	4.05	2.07	6.2
CTATGTAGGTTAAGGGGGTCATTCAATTTGAAAG	3.69	4.93	3.88	2.02	5.5	3.97	1.83	5.01
CCTTACGGGTCAAGGTAATAGCACGGGTGGTACG	2.82	4.6	4.42	0.648	4.79	2.66	0.382	0.423
ATATGTAGGTTAGCTGGAGTCATTCAGACTAGGC	0.259	0.523	0.683	-0.228	0.583	0.807	-0.355	-0.00881
ATATGTAGGTTAGGGTCATTAAGAAAGTAGGGAA	3.33	3.59	2.76	2.22	4.57	3.9	2.76	3.54
TCGAGTAGGTTACGGGGGCATTCCGGGATGAAGA	2.02	3.36	2.56	1.49	2.87	3.7	0.954	2.67
CGAACTAGGGCACCAGGACAGTGAAGAGGTTGGA	0.758	0.748	1.34	0.0116	0.278	1.05	0.327	-0.274
CTATGTAAGTTAAGGGGGTCATTCAGTTTGAAAG	3.7	4.43	3.19	3.07	5.16	3.78	2.28	5.94
TCGAGTAGGTTACGGGGGCATTAAGGGATGAAGA	1.91	3.09	2.32	1.61	2.56	2.83	0.949	2.81
CTATGTAGGTTAAGGGGGTCATCCAGTTTGAAAG	4.02	5.27	4.17	2.11	5.94	3.97	1.94	4.9
CGAACTAGGACACCAGGACAGTGAAGAGGTTGGA	0.545	0.367	0.797	0.0708	0.0879	1.83	1.24	0.472
CTCGAAAGGTCGTGCTCAGGTGAGTATGCCAAAC	2.94	5.26	3.88	2.18	4.88	4.11	0.926	0.764
TCGAGTAGGTTACGGGGGTATTCAGGGATGAAGA	1.58	2.08	1.62	1.44	2.06	2.99	1.08	1.21
CTATGTAGGCTAAGGGGGTCATTCAGTTTGAAAG	3.39	4.23	2.53	1.96	4.7	3.45	1.51	4.02
CGAACTAGGTAAAAGGACAGTGAAAGGCGACGTA	1.17	0.486	0.964	-0.478	0.114	0.444	-0.377	-0.349
GATAAAGGGTCAGCTAGAGGCCAGAGTATGGAAA	4.46	7.34	6.77	1.54	5.05	3.06	-0.108	0.772
CGAACTAGGTCACCAGGACAGTAAAGAGGTTGGA	3.58	4.57	5.2	1.79	3.38	3.29	1.86	0.977
CATACACGGTCAGCTAGGCCAGAGTAGGGACGGC	1.5	1.24	2.04	-0.438	0.355	0.226	-0.129	-0.286
TCGAGTAGGTTACGAGGGCATTCAGGGATGAAGA	1.43	1.55	1.13	0.248	1.58	3.1	0.0603	1.27
GCTATTAGGTGAAAGGGCAACCGAATGATTCTCG	2.47	2.34	1.75	0.924	2.35	2.04	0.498	0.381
ATCGAAAGGGCGTGAGGTGAGTATACAGAAAGGC	1.44	1.47	1.36	-0.0845	1.17	2.12	1.08	0.15
